# Values joined by “and” are separate entries in the source; they are usually repeats but may differ in a detail not shown here. Equal values may be shown once. Results filed as inconclusive are left out. Entries that show only a call come without a potency. The source holds several records for some structures; these can differ, active in one and inactive in another. Active and inactive are the calls of the source. Unless noted, the call rests on the fitted dose curve; in most records, active means well fitted curve in the direction sought with a large enough effect in the repeat runs; inconclusive means weak or mixed curves; inactive means no such curve, though single readings can be large; an effect the other way counts as inactive or inconclusive.
# Columns and labels:
# [1] = A CellTox Green Cytotoxicity Assay to monitor cytotoxicity in HepG2 cells - 0 hour (AID 1224882); further: nearly all actives have a fitted effect of over 35% in size
# Procedure, shortened: (§1)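 Fluorescent DNA-binding dye, 600 HepG2 cells/well, 5 h preincubation then compound in DMSO; same plates read at 0–40 h, 37 C.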
# [2] = A CellTox Green Cytotoxicity Assay to monitor cytotoxicity in HepG2 cells - 32 hour (AID 1224883); further: nearly all actives have a fitted effect of over 50% in size; further: potency means the concentration at half of the fitted maximal effect
# Procedure, shortened: as §1
# [3] = A CellTox Green Cytotoxicity Assay to monitor cytotoxicity in HEK293 cells - 8 hour (AID 1224884); further: nearly all actives have a fitted effect of over 35% in size; further: potency means the concentration at half of the fitted maximal effect
# Procedure, shortened: (§2)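 Homogeneous no-lysis format: HEK293 cell suspension mixed with CellTox Green reagent, seeded, incubated 5 h at 37 C/5% CO2, then dosed by pintool with compound in DMSO.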
# [4] = qHTS RealTime-Glo MT Cell Viability Assay in HepG2 cells - 16 hour (AID 1224885); further: nearly all actives have a fitted effect of over 50% in size; further: potency means the concentration at half of the fitted maximal effect
# Procedure, shortened: (§3)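 Viability was tracked continuously by NanoLuc luminescence from prosubstrate reduced by living HepG2 cells, at successive time points over 40 h of compound exposure. Cells with reagent were preincubated 5 h at 37 °C before compound addition.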
# [5] = qHTS RealTime-Glo MT Cell Viability Assay in HEK293 cells - 24 hour (AID 1224886); further: nearly all actives have a fitted effect of over 50% in size; further: potency means the concentration at half of the fitted maximal effect
# Procedure, shortened: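 Viability tracked continuously by luminescence as live cells reduce a prosubstrate for NanoLuc; HEK293 cells preincubated 5 h, compound-treated at 37 C, and read at 0, 8, 16, 24, 32 and 40 h.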
# [6] = qHTS RealTime-Glo MT Cell Viability Assay in HEK293 cells - 8 hour (AID 1224887); further: nearly all actives have a fitted effect of over 50% in size; further: potency means the concentration at half of the fitted maximal effect
# Procedure, shortened: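 Measured as luminescence from the same continuously cultured HEK293 wells at successive time points (0, 8, 16, 24, 32, 40 h) after compound addition. Reagent present from seeding; dosing at 5 h; incubation 37 C.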
# [7] = A CellTox Green Cytotoxicity Assay to monitor cytotoxicity in HEK293 cells - 16 hour (AID 1224888); further: nearly all actives have a fitted effect of over 35% in size; further: potency means the concentration at half of the fitted maximal effect
# Procedure, shortened: as §2
# [8] = qHTS RealTime-Glo MT Cell Viability Assay in HepG2 cells - 0 hour (AID 1224889); further: nearly all actives have a fitted effect of over 50% in size
# Procedure, shortened: as §3
# [9] = A CellTox Green Cytotoxicity Assay to monitor cytotoxicity in HepG2 cells - 8 hour (AID 1224890); further: nearly all actives have a fitted effect of over 45% in size; further: potency means the concentration at half of the fitted maximal effect
# Procedure, shortened: as §1
# [10] = qHTS assay to identify small molecule antagonists of the estrogen receptor alpha (ER-alpha) signaling pathway using the BG1 cell line in the presence of 0.1 nM 17-beta-estradiol - cell viability counter screen (AID 1259241); further: nearly all actives have a fitted effect of over 40% in size; further: potency means the concentration at half of the fitted maximal effect
# Procedure, shortened: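 Cells were plated and left 24 hr, compounds in DMSO were pinned in, 17beta-estradiol was added to 0.1 nM final, and after 22 hr CellTiter-Fluor reagent was added for 30 min before fluorescence was read.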
# [11] = qHTS assay to identify small molecule antagonists of the androgen receptor (AR) signaling pathway using the MDA cell line in the presence of 0.5 nM R1881 - cell viability counter screen (AID 1259242); further: nearly all actives have a fitted effect of over 45% in size; further: potency means the concentration at half of the fitted maximal effect
# Procedure, shortened: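 Human breast carcinoma MDA-kb2 cells, cultured without CO2, receive compounds alongside 0.5 nM (final) R1881 agonist. After 16 hr at 37C, viability is taken as live-cell protease signal.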
# [12] = target: Estrogen receptor (Homo sapiens) (UniProt P03372); experiment: qHTS assay to identify small molecule antagonists of the estrogen receptor alpha (ER-alpha) signaling pathway using the BG1 cell line in the presence of 0.1 nM 17-beta-estradiol (AID 1259244); further: nearly all actives have a fitted effect of over 50% in size; further: potency means the concentration at half of the fitted maximal effect
# Procedure, shortened: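 Seeding of stripped-serum-adapted VM7Luc4E2 cells, 24 h attachment, compound transfer, then 0.1 nM final 17beta-estradiol; after 22 h incubation, ONE-Glo reagent and luminescence reading.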
# [13] = qHTS assay to identify small molecule phospholipidosis (PLD) inducers (AID 1259344; active means well fitted curve in the direction sought with a large enough effect; an effect the other way counts as inactive or inconclusive)
# Procedure, shortened: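 Read-out is LipidTOX Red fluorescence (ex 595/em 615) imaged in HepG2 cells after 24 h compound exposure at 37 C, with Hoechst nuclear counterstain (ex 352/em 461) allowing per-cell normalisation.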
# [14] = qHTS assay to identify small molecule HDAC inhibitors (AID 1259364);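 further: wild-type HCT-116 cells with endogenous class I/II HDAC activity; top concentration of the series differs between compounds; nearly all actives have a fitted effect of over 45% in size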
# Procedure, shortened: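 After a 2 hr compound incubation (37C, 5% CO2), HCT-116 cells seeded at 1,500/well the day before received HDAC-Glo reagent; signal read as luminescence after 30 min at room temperature.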
# [15] = qHTS assay to identify small molecule HDAC inhibitors - cell viability counter screen (AID 1259365); further: nearly all actives have a fitted effect of over 50% in size; further: potency means the concentration at half of the fitted maximal effect
# Procedure, shortened: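 Counter screen in wild-type HCT-116 cells: compounds dissolved in DMSO are pin-transferred onto overnight-plated cells and left 2hr at 37C. ATP-based CellTiter-Glo luminescence then measures viable cells.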
# [16] = qHTS assay to identify small molecule agonists of the sonic hedgehog signaling (Shh) pathway - cell viability counter screen (AID 1259366); further: nearly all actives have a fitted effect of over 50% in size; further: potency means the concentration at half of the fitted maximal effect
# Procedure, shortened: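 Cells are plated at 2,000 per well and left 4hr at 37C, 5% CO2 before compound addition. After 23hr of treatment, CellTiter-Fluor reagent is added for 1hr at 37C and fluorescence is measured.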
# [17] = qHTS assay to identify small molecule antagonists of the sonic hedgehog signaling (Shh) pathway - cell viability counter screen (AID 1259367); further: nearly all actives have a fitted effect of over 55% in size; further: potency means the concentration at half of the fitted maximal effect
# Procedure, shortened: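 Fluorescence read-out (CellTiter-Fluor, 1 hr at 37C) taken after 23 hr compound treatment of 3T3 Gli1-Luc cells stimulated with conditioned medium. Cells were seeded at 2,000 per well and pre-incubated 4 hr.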
# [18] = qHTS assay to identify small molecule agonists of the sonic hedgehog signaling (Shh) pathway (AID 1259368; calls by dose curve;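 further: NIH/3T3-derived 3T3Gli1-Luc cells carrying a stable Gli1-driven firefly luciferase reporter; series mostly up to about 92 µM; nearly all actives have a fitted effect of over 15% in size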)
# Procedure, shortened: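 Stable NIH/3T3 Gli1-Luc reporter clone; 24 hr cpd exposure after a 4 hr settling period; luminescence endpoint.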
# [19] = qHTS assay to identify small molecule antagonists of the sonic hedgehog signaling (Shh) pathway (AID 1259369; calls by dose curve; further: nearly all actives have a fitted effect of over 45% in size; further: potency means the concentration at half of the fitted maximal effect)
# Procedure, shortened: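 Gli1 transcriptional reporter (firefly Luc) in NIH/3T3 background, conditioned-medium activated. 24hr exposure, luminescence endpoint.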
# [20] = target: Androgen receptor (Homo sapiens) (UniProt P10275); experiment: qHTS assay to identify small molecule antagonists of the androgen receptor (AR) signaling pathway using the MDA cell line in the presence of 0.5 nM R1881 (AID 1259243); further: nearly all actives have a fitted effect of over 50% in size; further: potency means the concentration at half of the fitted maximal effect
# Procedure, shortened: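 Cells: MDA-kb2 (MMTV-luc). Stimulus: 0.5 nM R1881. Time: 16 hr, 37C, no CO2. Detection: ONE-Glo luminescence after 30 min at RT.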
# Sequence of Androgen receptor (Homo sapiens) (P10275 whole entry, looked up): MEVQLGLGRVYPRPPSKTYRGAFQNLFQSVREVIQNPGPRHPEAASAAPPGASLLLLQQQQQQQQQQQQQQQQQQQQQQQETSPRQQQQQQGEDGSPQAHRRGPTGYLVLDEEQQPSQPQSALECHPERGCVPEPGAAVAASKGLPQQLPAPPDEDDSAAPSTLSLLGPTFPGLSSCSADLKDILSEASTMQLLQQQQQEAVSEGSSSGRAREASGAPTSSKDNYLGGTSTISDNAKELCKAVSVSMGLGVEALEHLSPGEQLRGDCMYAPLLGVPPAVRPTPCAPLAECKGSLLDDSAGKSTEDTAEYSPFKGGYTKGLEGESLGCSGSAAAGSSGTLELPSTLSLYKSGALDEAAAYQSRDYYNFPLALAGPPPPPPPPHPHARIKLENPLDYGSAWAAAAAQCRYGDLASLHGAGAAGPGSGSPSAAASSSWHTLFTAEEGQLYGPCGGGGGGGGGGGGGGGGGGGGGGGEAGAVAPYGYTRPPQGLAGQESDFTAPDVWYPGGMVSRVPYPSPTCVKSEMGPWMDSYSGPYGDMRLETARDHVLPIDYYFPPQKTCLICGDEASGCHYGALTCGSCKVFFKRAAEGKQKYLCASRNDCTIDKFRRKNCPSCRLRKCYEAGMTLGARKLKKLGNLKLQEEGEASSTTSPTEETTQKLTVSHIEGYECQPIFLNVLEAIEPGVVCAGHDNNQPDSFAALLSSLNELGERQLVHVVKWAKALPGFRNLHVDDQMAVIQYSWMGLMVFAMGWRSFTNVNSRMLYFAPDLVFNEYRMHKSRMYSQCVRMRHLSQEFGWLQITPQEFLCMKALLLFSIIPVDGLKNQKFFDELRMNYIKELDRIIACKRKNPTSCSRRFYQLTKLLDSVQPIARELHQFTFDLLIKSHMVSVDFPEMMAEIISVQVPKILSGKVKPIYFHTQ
# Sequence of Estrogen receptor (Homo sapiens) (P03372 whole entry, looked up): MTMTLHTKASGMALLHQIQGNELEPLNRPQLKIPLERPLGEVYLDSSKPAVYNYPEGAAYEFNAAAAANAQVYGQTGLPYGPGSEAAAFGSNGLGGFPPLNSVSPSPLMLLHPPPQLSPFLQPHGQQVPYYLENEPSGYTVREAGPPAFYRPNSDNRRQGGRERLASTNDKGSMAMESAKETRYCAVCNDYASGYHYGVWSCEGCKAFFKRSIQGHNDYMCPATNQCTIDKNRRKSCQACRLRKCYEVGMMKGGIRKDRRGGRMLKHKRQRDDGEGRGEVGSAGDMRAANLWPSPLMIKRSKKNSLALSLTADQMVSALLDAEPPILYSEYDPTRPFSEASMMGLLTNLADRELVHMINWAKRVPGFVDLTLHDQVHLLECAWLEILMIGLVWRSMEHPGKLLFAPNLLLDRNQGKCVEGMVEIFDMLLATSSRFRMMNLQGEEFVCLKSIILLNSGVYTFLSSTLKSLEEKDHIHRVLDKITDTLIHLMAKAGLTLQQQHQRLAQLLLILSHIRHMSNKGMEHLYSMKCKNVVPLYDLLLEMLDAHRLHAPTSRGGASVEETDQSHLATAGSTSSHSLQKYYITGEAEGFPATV
Structure (SMILES),Potency [1],Potency [2],Potency [3],Potency [4],Potency [5],Potency [6],Potency [7],Potency [8],Potency [9],Potency [10],Potency [11],Potency [12],outcome [13],Potency [14],Potency [15],Potency [16],Potency [17],Potency [18],Potency [19],Potency [20]
c1ccc2c(c1)Nc1ccccc1S2,inactive,inactive,inactive,inactive,11 µM (active) and 10.7 µM (active),13.8 µM (active) and 10.7 µM (active),inactive,inactive,inactive,inactive,inactive,inactive,inactive,inactive,inactive,inactive,inactive,inactive,inactive,
Clc1cccc(C(Cl)(Cl)Cl)n1,inactive,54.5 µM (active),inactive,inactive,inactive,inactive,inactive,inactive,inactive,inactive,inactive,inactive,,inactive,inactive,inactive,inactive,inactive,inactive,inactive
COP(=S)(OC)Oc1ccc(Sc2ccc(OP(=S)(OC)OC)cc2)cc1,inactive,inactive,inactive,inactive,inactive,inactive,inactive,inactive,inactive,inactive,inactive,61.1 µM (active) and inactive,inactive,inactive,inactive,inactive,inactive,inactive,68.6 µM (active) and inactive,61.1 µM (active) and inactive
CC[n+]1c(-c2ccccc2)c2cc(N)ccc2c2ccc(N)cc21,inactive,inactive,inactive,inactive,6.89 µM (active) and 9.52 µM (active),34.5 µM (active),inactive,inactive,inactive,30.5 µM (active),24.2 µM (active) and 13.3 µM (active),27.2 µM (active) and 21.1 µM (active),inactive,inactive,inactive,54.2 µM (active) and inactive,48.3 µM (active) and inactive,inactive,17100 nM (active),
CCCCCCCC[N+](C)(CCCCCCCC)CCCCCCCC,inactive,8.69 µM (active) and 19.5 µM (active) and 13.8 µM (active),24.5 µM (active) and 13.8 µM (active),15.5 µM (active) and 21.9 µM (active) and 13.8 µM (active),548 nM (active) and 138 nM (active) and 2.19 µM (active),9.75 µM (active) and 21.9 µM (active) and 15.5 µM (active),24.5 µM (active) and 24.6 µM (active) and 15.5 µM (active),inactive,21.8 µM (active) and 39 µM (active) and 21.9 µM (active),24.3 µM (active) and 27.3 µM (active) and 48.6 µM (active),17.2 µM (active) and 3.44 µM (active) and 15.4 µM (active),1.22 µM (active) and 15.4 µM (active),,inactive,inactive and 61.1 µM (active),48.5 µM (active) and 9.7 µM (active) and 19.3 µM (active),61 µM (active) and 10.9 µM (active) and 24.3 µM (active),inactive,193 nM (active) and 48.6 nM (active) and 306 nM (active),
S=c1[nH]c2ccccc2[nH]1,inactive,inactive and 21.9 µM (active),inactive,inactive,inactive,inactive,inactive,inactive,inactive,inactive,inactive,,,inactive,inactive,inactive,inactive,inactive,inactive,inactive
C[N+](C)(C)CC(=O)[O-],inactive,inactive,inactive,inactive,inactive,inactive,inactive,inactive,inactive,inactive,inactive,inactive,inactive,inactive,inactive,inactive,inactive,inactive,inactive,
O=C1CCCO1,inactive,inactive,inactive,inactive,inactive,inactive,inactive,inactive,inactive,inactive,inactive,,,inactive,inactive,inactive,inactive,inactive,inactive,inactive
CNC(=O)CSP(=S)(OC)OC,inactive,inactive,inactive,inactive,inactive,inactive,inactive,inactive,inactive,inactive,inactive,inactive,,inactive,inactive,inactive,28.1 µM (active) and inactive,inactive,14.1 µM (active) and inactive,
CCOP(=S)(OCC)SCSC(C)(C)C,inactive,inactive,inactive,inactive,inactive,inactive,inactive,inactive,inactive,inactive,inactive,inactive,,inactive,inactive,inactive,inactive,inactive,inactive,
O=[N+]([O-])c1ccc(Cl)c([N+](=O)[O-])c1,inactive,35.2 µM (active) and 24.5 µM (active),inactive,39.5 µM (active) and 17.4 µM (active),11.1 µM (active) and 12.3 µM (active),14 µM (active) and 17.4 µM (active),inactive,inactive,61.7 µM (active),27.7 µM (active) and 54.5 µM (active),24.7 µM (active) and 21.7 µM (active),31.1 µM (active) and 43.3 µM (active),,inactive,,5.53 µM (active) and 13.7 µM (active),3.92 µM (active) and 10.9 µM (active),inactive,1.1 µM (active) and 6.86 µM (active),12.4 µM (active)
CC(C)Nc1nc(Cl)nc(NC(C)C)n1,inactive,inactive,inactive,inactive,inactive,inactive,inactive,inactive,inactive,inactive,inactive,inactive,,inactive,inactive,inactive,inactive,inactive,768 nM (active),
CCCCCCCCCc1ccc(O)cc1,inactive,39.3 µM (active) and 34.7 µM (active),inactive,inactive,7.84 µM (active) and 4.9 µM (active),6.99 µM (active) and 4.36 µM (active),inactive,inactive,inactive,inactive,inactive,inactive,,inactive,inactive,inactive,inactive,inactive,30.9 µM (active) and 43.3 µM (active),
C=CC(Cl)CCl (centres undefined),inactive,inactive,inactive,inactive,inactive,inactive,inactive,inactive,inactive,inactive,inactive,,,inactive,inactive,inactive,inactive,inactive,inactive,inactive
Oc1ccc(Cl)cc1Cl,inactive,inactive,inactive,inactive,inactive,inactive,inactive,inactive,inactive,inactive,inactive,inactive,,inactive,inactive,inactive,inactive,inactive,inactive,
CSc1nc(NC(C)C)nc(NC(C)C)n1,inactive,inactive,inactive,inactive,inactive,inactive,inactive,inactive,inactive,inactive,inactive,inactive,,inactive,inactive,inactive,inactive,inactive,766 nM (active),
CC(C)=CC1C(C(=O)OCN2C(=O)C3=C(CCCC3)C2=O)C1(C)C (centres undefined),inactive,inactive,inactive,inactive,inactive,inactive,inactive,inactive,inactive,inactive,inactive,,inactive,inactive,inactive,inactive,inactive,inactive,inactive,inactive
ClCc1ccccn1,inactive,inactive,inactive,inactive,inactive,inactive,inactive,inactive,inactive,inactive,inactive,inactive,,inactive,inactive,inactive,inactive,inactive,inactive,
C=C(C)C#N,inactive,inactive,inactive,inactive,inactive and 13.8 µM (active),inactive,inactive,inactive,inactive,inactive,inactive,inactive,,inactive,inactive,inactive,inactive,inactive,inactive,
CCOP(=S)(OCC)SCn1c(=O)oc2cc(Cl)ccc21,inactive,inactive,inactive,inactive,26.3 µM (active) and 21.9 µM (active),26.3 µM (active) and 15.5 µM (active),inactive,inactive,inactive,inactive,inactive,inactive,,inactive,inactive,inactive,inactive,inactive,,
C[N+](C)(C)CC(=O)O,inactive,inactive,inactive,inactive,inactive,inactive,inactive,inactive,inactive,inactive,inactive,inactive,inactive,inactive,inactive,inactive,inactive,inactive,inactive,
CC1(C)Cc2cccc(O)c2O1,inactive,inactive,inactive,inactive,inactive,inactive,inactive,inactive,inactive,inactive,inactive,inactive,,inactive,inactive,inactive,inactive,inactive,inactive,
C=CC(=O)OCC(CC)(COC(=O)C=C)COC(=O)C=C,inactive,14.2 µM (active),inactive,25.2 µM (active) and 13.8 µM (active),4 µM (active) and 11 µM (active),28.3 µM (active) and 21.9 µM (active),inactive,inactive,inactive,70.4 µM (active),31.5 µM (active),22.3 µM (active) and inactive,,inactive,,11.2 µM (active) and 9.69 µM (active),8.87 µM (active) and 9.69 µM (active),inactive,2.23 µM (active) and 3.06 µM (active),4.99 µM (active) and 13.7 µM (active)
CCOP(=S)(OCC)OP(=S)(OCC)OCC,inactive,inactive,inactive,inactive,inactive,inactive,inactive,inactive,inactive,inactive,inactive,,,inactive,inactive,inactive,inactive,inactive,inactive,inactive

# Reference: PubChem BioAssay (Tox21)
